INS promoter inh: inhibitors of insulin promoter-driven GFP, primary screen, imaging, TRM-6 cells (human fetal islet line), eGFP reporter, cell count; hit rate 0.9% among 130,000; AID 1273, 2008; inhibition, % at 2 µM; reporter expression induced with tamoxifen;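 active = inhibition above the mean plus 3 SD, with well images judged a real hit on visual review, cut at about 60% in these data, passing the limit was not always enough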
Measles CPE: compounds protecting cells from measles virus cytopathic effect, primary screen, measles RdRp inhibitor project, single point, MLSMR library, absorbance. Measles virus-infected cells, CPE protection. protection (pct of control), % at 4 µM. hit rate 1.5% among 140,000. AID 841, 2007; in the data active = protection mostly above about 24%, no sharp cut-off; inactive = mostly below about 26%
sdo1 growth: growth rescue of sdo1-depleted yeast, primary screen, S. cerevisiae, bone marrow failure model; S. cerevisiae sdo1-depleted JHY4D growth rescue, OD600 30 h; hits give high values; pdr5 snq2 efflux-pump mutant strain; z-score at 10 µM; hit rate 0.21% among 140,000; AID 817, 2007;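 active = z-score above 3 at both the 24 hr and the 30 hr optical density reads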;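 also: z-score against mean and SD of all compound wells on the same plate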
ROMK primary: ROMK potassium channel modulators, primary screen, cell-based, thallium flux, MLSMR library; ATP-sensitive inward rectifier potassium channel 1 (Homo sapiens), P48048; Tet-inducible ROMK, thallium flux fluorescence; actives lie on both sides; B-score at 10 µM; hit rate 2% among 130,000;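 active = signal ratio slope over the read window, or its plate-corrected B-score, at least 3 SD from the plate mean, either direction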;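 also: B-score of the F/F0 ratio slope over 7 to 12 s after thallium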
Target sequence (P48048 whole entry, looked up): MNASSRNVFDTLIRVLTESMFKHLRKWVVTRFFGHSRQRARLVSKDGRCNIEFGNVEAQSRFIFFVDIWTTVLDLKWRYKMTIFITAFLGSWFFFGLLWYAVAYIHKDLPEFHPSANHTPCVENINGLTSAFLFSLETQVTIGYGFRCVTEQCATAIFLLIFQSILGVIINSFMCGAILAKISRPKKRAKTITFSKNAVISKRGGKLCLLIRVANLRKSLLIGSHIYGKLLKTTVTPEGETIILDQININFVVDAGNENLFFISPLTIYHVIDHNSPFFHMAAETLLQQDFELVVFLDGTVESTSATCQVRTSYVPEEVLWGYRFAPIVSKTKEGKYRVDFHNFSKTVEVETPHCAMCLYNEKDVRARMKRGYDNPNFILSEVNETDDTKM
The depositor's hits bear a star. Only some compounds are listed: those with a hit (about 3% of all), similar ones and a draw of the others.

What do the screens show for `CCn1c(CNc2ccc(Cl)cc2)nnc1SCc1ccccc1`?
INS promoter inh: -4; Measles CPE: 46*; sdo1 growth: -2.8; ROMK primary: -1.4

How did COc1cccc(C2CC(c3ccccc3)=NN2S(=O)(=O)c2ccc(C)cc2)c1OC (configuration not stated) do in these assays?
ROMK primary: -8.1*

Results for COCCOCCOCCC(=O)NC1CC2CCC1(C)C2(C)C (configuration not stated) ?
INS promoter inh: -45; Measles CPE: 51*; sdo1 growth: -0.02; ROMK primary: 0.032

What do the screens show for `COc1cc(C)c(C)cc1S(=O)(=O)N1CCCCC1c1cccnc1` (configuration not stated)?
INS promoter inh: 6; Measles CPE: 51*; sdo1 growth: -0.87; ROMK primary: -0.95

How did Cc1cc(Oc2ccc(Cl)cc2)nc(-c2ccccc2O)n1 do in these assays?
INS promoter inh: 62; Measles CPE: 31*; sdo1 growth: -1; ROMK primary: -0.086

Results for O=[N+]([O-])c1cc(S(=O)(=O)N2CCCC2)ccc1N/N=C/c1ccccn1 ?
INS promoter inh: 15; Measles CPE: 5; sdo1 growth: -0.33; ROMK primary: 0.73

What do the screens show for `CCOc1ccccc1NC(=O)NC1(C(=O)N2CCOCC2)CCCCC1`?
Measles CPE: 10; sdo1 growth: 1.4

How did O=C(CCN1C(=O)COc2ccccc21)N1CCCCC1 do in these assays?
INS promoter inh: 21; Measles CPE: 2; sdo1 growth: -1.1; ROMK primary: 0.034

What do the screens show for `Cc1c(Br)cc(C(=O)NCc2ccco2)c(C)c1C`?
INS promoter inh: -2; Measles CPE: 103*; sdo1 growth: -0.57

Results for COc1ccc(OC)c(/C(O)=C/C(=O)C(=O)Nc2ccccc2OC)c1 ?
INS promoter inh: -29; Measles CPE: 14; sdo1 growth: -2.8; ROMK primary: -0.024

How did Cc1ccccc1CS(=O)(=O)c1nnc([C@H](Cc2ccccc2)NC(=O)OC(C)(C)C)o1 do in these assays?
INS promoter inh: 78*; Measles CPE: 9; sdo1 growth: -2.2; ROMK primary: -0.93

Results for Clc1ccc(-c2csc(N3CCOCC3)n2)cc1 ?
INS promoter inh: 73*; ROMK primary: -0.046

Results for COc1ccc(C(=O)c2sc(NC(C)C)nc2N)cc1OC ?
INS promoter inh: 14; Measles CPE: 3; sdo1 growth: 0.73; ROMK primary: -4.2*

How did CCCOc1ccc(CCCN=C(N)N)cc1Cl do in these assays?
ROMK primary: -3.4

What do the screens show for `O=C1C2CCCN2C(c2cccs2)N1c1ccc(Cl)cc1` (configuration not stated)?
Measles CPE: 25*; sdo1 growth: -0.25

What do the screens show for `CC(=O)c1cc(C#N)c(SCC(=O)OC(C)C)nc1C`?
INS promoter inh: 93*; Measles CPE: 17; sdo1 growth: -0.68; ROMK primary: -0.42

How did CCCn1nnnc1SCC(=O)N1CCOCC1 do in these assays?
INS promoter inh: 83*; Measles CPE: 9; sdo1 growth: 0.97

Results for COc1cccc(Nc2c3c(nc4c(-c5ccccc5)c(C)nn24)CCC3)c1 ?
INS promoter inh: 94*; Measles CPE: 31; sdo1 growth: -0.68

Results for Cc1ccc(C2(CCNCc3ccc(N(C)C)cc3)CCOC(C(C)C)C2)cc1 (configuration not stated) ?
ROMK primary: -1

Results for CCN(CC)C(=O)c1sc2c(c1C)c(=O)n(-c1ccc(C)c(C)c1)c(=O)n2CC(=O)NCC1CCCO1 (configuration not stated) ?
INS promoter inh: 83*; ROMK primary: -0.29

Results for O=C(COc1ccc([N+](=O)[O-])cc1)N(Cc1ccccc1)Cc1ccccc1 ?
INS promoter inh: -56; Measles CPE: 32*; sdo1 growth: -1.6; ROMK primary: -1.2

Results for O=S1(=O)N=C(N(Cc2cccs2)c2ccc(O)cc2)c2ccccc21 ?
ROMK primary: -0.12

Results for COc1ccc(OC)c(Nc2nc(C3CC3)nc3c2nnn3Cc2ccccc2)c1 ?
INS promoter inh: -31; Measles CPE: 66*; sdo1 growth: -0.49

Results for CNC(=S)NCC(O)c1ccc([N+](=O)[O-])cc1 (configuration not stated) ?
INS promoter inh: -18; ROMK primary: 0.73

What do the screens show for `CC(C)(C)NC(=O)C1CN(S(=O)(=O)c2ccccc2)CCN1S(=O)(=O)c1ccccc1` (configuration not stated)?
INS promoter inh: -181; Measles CPE: 20; sdo1 growth: -0.71

Results for CC(C)OC(=O)CSc1nnc(-c2cccnc2)n1N ?
Measles CPE: 2; sdo1 growth: 0.58; ROMK primary: 0.32

What do the screens show for `O=C1CN(C(=O)COc2ccc(F)cc2Br)c2ccccc2N1`?
INS promoter inh: -45; ROMK primary: -0.068

What do the screens show for `Fc1ccc(-c2onc3ccc(C4OCCO4)cc23)cc1`?
INS promoter inh: 7; ROMK primary: -0.12

Results for Cn1c(=O)c2ncn(CC(=O)NCCOCc3ccccc3Cl)c2n(C)c1=O ?
INS promoter inh: 42; Measles CPE: 18; sdo1 growth: 0.47; ROMK primary: -0.65

What do the screens show for `CCn1ncc(Br)c1C(=O)Nc1ccc(C(=O)OC(C)C)cc1`?
INS promoter inh: -21; Measles CPE: 38*; sdo1 growth: -1.1; ROMK primary: -0.75

What do the screens show for `COc1ccc(C(=O)Nc2ccc(OC)c(OC)c2)cc1`?
INS promoter inh: -74; Measles CPE: 4; sdo1 growth: 0.93; ROMK primary: 0.05

Results for Cc1cccc(N/N=C(\C#N)S(=O)(=O)C(C)(C)C)c1 ?
INS promoter inh: 91*; ROMK primary: -0.71

Results for O=C(CCNC(=O)OCc1ccccc1)NC1CCCCCC1 ?
INS promoter inh: -127; Measles CPE: 14; sdo1 growth: 0.28; ROMK primary: -0.19

What do the screens show for `Cc1ccc2cc(CN(CCCO)S(=O)(=O)c3cccc4nsnc34)c(=O)[nH]c2c1`?
INS promoter inh: -42; Measles CPE: 23; sdo1 growth: -0.14; ROMK primary: 2

How did CC(CN1CCOCC1)OC(=O)c1cccc(Br)c1 (configuration not stated) do in these assays?
INS promoter inh: 34; Measles CPE: 1; sdo1 growth: 0.29; ROMK primary: -0.083

Results for COc1cccc(C(=O)CSc2nnc(-c3cccs3)o2)c1 ?
INS promoter inh: -14; Measles CPE: 3; sdo1 growth: 0.14

How did CN=C1SC(CC(=O)Nc2ccc(F)cc2F)C(=O)N1/N=C/c1ccc(OC(F)F)c(OC)c1 (configuration not stated) do in these assays?
ROMK primary: 0.034
